Assay outcomes from PubChem BioAssay.
The list is not random: actives were taken first. Their share in the collection is about 4.3%.
CR mimetic SO: lowers age-related superoxide in aged yeast cells. S. cerevisiae aged cells, superoxide DHE fluorescence; hits give low values. superoxide response (% of plate mean), % at 10 µM. 0.18% of 330,000 active. AID 2690;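 active = superoxide response under a set limit, about three screen SD below normal, cut at about 65% in these data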;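 also: yeast aged for seven days with compound at 30 °C before DHE staining; 100% = average MFI of all compound-treated wells on the plate with controls excluded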
NR3A LBD binder: modulates the human NR3A ligand-binding domain; NR3A LBD differential scanning fluorimetry, Tm shift; 0% = protein alone, 100% = glycine-bound protein; Tm shift relative to glycine control, % at 25 µM; 2.5% of 340,000 active; AID 1259313;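 active = melting temperature shift of at least 10% of the positive control shift, at one fixed dose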
dFosB act: mouse delta FosB homodimer activation | AID 493131 | activation, % at 25 µM | 0.99% of 340,000 active | purified delta FosB, TAMRA-CDK5 oligo fluorescence polarization; percent of positive-control signal above neutral wells | P13346;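 active = mean activation above about 17%, with every replicate also reaching it, limit read from the data, passing the limit was not always enough; inconclusive = only one of the two conditions met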
Target sequence (P13346 whole entry, looked up): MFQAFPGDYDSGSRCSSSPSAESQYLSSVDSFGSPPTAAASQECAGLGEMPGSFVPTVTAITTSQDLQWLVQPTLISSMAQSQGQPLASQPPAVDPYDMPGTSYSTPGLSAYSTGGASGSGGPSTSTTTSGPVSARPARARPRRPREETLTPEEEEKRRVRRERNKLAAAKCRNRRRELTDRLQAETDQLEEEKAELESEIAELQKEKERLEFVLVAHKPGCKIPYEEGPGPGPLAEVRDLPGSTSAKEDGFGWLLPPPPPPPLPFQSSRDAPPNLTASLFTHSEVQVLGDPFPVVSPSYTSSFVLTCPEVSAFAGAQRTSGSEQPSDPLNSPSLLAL
UBC13 inh: inhibitors of human UBC13 polyubiquitin chain formation. P61088. TR-FRET. inhibition, % at 20 µM. 0.47% of 330,000 active. AID 485273; in the data active = inhibition above about 45%, passing the limit was not always enough; inconclusive = no clear call, values can overlap the other calls
Target sequence (P61088 whole entry, looked up): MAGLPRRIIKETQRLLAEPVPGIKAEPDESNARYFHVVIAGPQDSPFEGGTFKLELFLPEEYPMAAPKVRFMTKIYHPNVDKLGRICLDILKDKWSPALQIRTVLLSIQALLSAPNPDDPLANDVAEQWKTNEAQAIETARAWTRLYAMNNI
NALP1 yeast inh: inhibitors of NALP1 inflammasome in yeast; 0.61% of 280,000 active; S. cerevisiae NALP1/ASC/caspase-1 growth, X-gal OD620, 72 h; inhibition, % at 10 µM; in the data active = inhibition mostly above about 24%, no sharp cut-off; inactive = mostly below about 32%
* = called active by the depositor; ? = inconclusive; . = not tested or not shown.

SMILES	CR mimetic SO	NR3A LBD binder	dFosB act	UBC13 inh	NALP1 yeast inh
O=C(O)c1ccc2c(=O)n(-c3ccc(F)c(Cl)c3)c(=S)[nH]c2c1	115	2	5	29	-3
NS(=O)(=O)c1ccc(-c2ccc(/C=N/NC(=O)c3ccccc3O)o2)cc1	104	13*	-1	-22	.
CCOc1ccc(NC(=O)Nc2cccs2)cc1	120	19*	-5	-4	16
CCOC(CCn1c(SCC(=O)NC2CCCC2)nc2ccccc2c1=O)OCC	112	-1	-9	5	8
Cc1ccccc1C(=O)NCC(=O)OC(C)C(=O)NC(C)CCc1ccccc1 (stereo not given)	89	1	4	-5	.
CCN(c1ccccc1)S(=O)(=O)c1ccc(Oc2ccc(C(C)=O)cc2OC)nc1	86	1	-9	-2	.
CN(C(=O)c1cccc(C(=O)N(C)c2ccccc2)c1)c1ccccc1	102	-7	0	10	1
Cc1ccc(NC(=O)/C=C/c2cccc(C(F)(F)F)c2)cc1	100	25*	-7	-7	32
CCN(c1cccc(C)c1)S(=O)(=O)c1ccc2[nH]c(=O)c(=O)[nH]c2c1	95	11*	-19	6	.
CCc1ccc(NC(=O)c2ccc(OC)c([N+](=O)[O-])c2)cc1	96	12*	-3	-12	37
Cc1cccn2c(=O)c(/C=N/O)c(NCc3ccccc3)nc12	104	-3	3	13	-14
CN(C(=O)COC(=O)COc1ccc2c(c1)CCC2)c1c(N)n(Cc2ccccc2)c(=O)[nH]c1=O	109	18*	-18	3	.
Nc1ccccc1-c1nnn(CC(=O)Nc2ccc3c(c2)OCCO3)n1	103	2	6	-9	9
ClCc1csc(-c2ccc(Cl)cc2)n1	90	13*	-9	-10	36
CCOc1ccc(N2CC(C(=O)NCCCc3ccccc3)CC2=O)cc1 (stereo not given)	99	-1	-2	-2	.
Cc1nc2ccc(NS(=O)(=O)c3ccccc3Cl)cc2s1	94	-1	-7	-4	.
COc1ccc(OC)c(-c2csc(NC(=O)CSc3ccc(Br)cc3)n2)c1	86	19*	1	-6	10
CCCN(CC(=O)Nc1ccccc1C)C(=O)C1CCN(S(=O)(=O)c2ccccc2C(F)(F)F)CC1	99	1	-15	2	.
COc1ccc(NC(=O)c2cccc(NC3=NC4CS(=O)(=O)CC4S3)c2)cc1Cl (stereo not given)	140	-16	-8	29	-11
COC(=O)c1ccc(NC(=O)Nc2ccc(F)cc2)cc1	104	18*	-3	2	-6
O=C(COC(=O)Cn1cnc2ccccc21)Nc1ccc2c(c1)C(=O)c1ccccc1C2=O	159	4	-6	-28	50*
COc1cc(/C=C/C(=O)/C=C(O)/C=C/c2ccc(O)c(OC)c2)ccc1O	95	27*	-8	-66	.
CCOC(=O)C(C)On1c(-c2cccc(Cl)c2)nc2ccc([N+](=O)[O-])cc21 (stereo not given)	132	10*	-9	1	5
Cc1c(O)ccc(/C(Cc2ccc3ccccc3n2)=N\O)c1O	107	-9	-6	24	-11
Cc1ccccc1CN(C)CC(=O)Nc1ccccc1-c1ccccc1	83	23*	-13	-4	29
SMILES	CR mimetic SO	NR3A LBD binder	dFosB act	UBC13 inh	NALP1 yeast inh
O=C(Nc1ccccc1C(=O)O)c1ccc(NC(=O)C2CCCO2)cc1 (stereo not given)	101	-1	0	0	3
O=C(Nc1ccc2nccnc2c1)Nc1ccccc1Cl	77	-11	-4	-4	0
CN(C(=O)c1ccncc1)c1ccccc1	101	11*	-3	-2	12
COc1ccc(N(CC(=O)NCCSCc2ccco2)S(=O)(=O)c2ccccc2)cc1Cl	107	-4	-9	5	8
O=C(CCSc1ccc(Br)cc1)c1ccc(O)cc1	110	12*	12	11	5
Cc1sc(-c2ccncc2)nc1OC(=O)c1ccc(F)cc1F	102	-2	1	8	-23
CCSC1=N/C(=C\c2cccc(F)c2)C(=O)S1	115	15*	4	-1	20
Cc1ccc(CN2CCC(CNC(=O)C3CCCN(c4ncnc5c4nc4n5CCCCC4)C3)CC2)cc1 (stereo not given)	101	-2	-7	34	1
O=S(=O)(N/N=C/c1ccc(Cl)cc1)c1ccc(Cc2ncc(C(F)(F)F)cc2Cl)s1	92	29*	-8	-18	-4
CCN(C(=O)c1cn(C)c(=O)c2ccccc12)c1ccccc1F	108	-2	1	7	-2
O=C(Nc1cccc([N+](=O)[O-])c1)c1ccccc1	76	-9	-7	24	31
CC(=O)c1nn(-c2cccc(Br)c2)cc1C(=O)c1ccccc1	106	-1	1	-7	14
N/C(=N\OC(=O)COc1ccc(Br)cc1Cl)c1cccnc1	107	-1	20*	-4	38
COc1ccc2sc(-c3ccccc3OC)c(C#CC(C)(C)O)c2c1	87	-9	5	12	.
Cc1cc(C)c2nc(NCc3ccccc3O)sc2c1	90	27*	0	19	8
O=C(/C=C/c1cccc([N+](=O)[O-])c1)Nc1ccc(NC(=O)c2cccs2)cc1	93	25*	7	-22	17
COc1cc(Cl)c(C)cc1NC(=O)c1ccc(NS(=O)(=O)c2ccc(F)c(F)c2)cc1	89	32*	4	-4	14
C=C(NC(=O)C(=C)NC(=O)c1csc(C2=NC3c4csc(n4)C4NC(=O)c5csc(n5)C(C(C)(O)C(C)O)NC(=O)C5CSC(=N5)/C(=C/C)NC(=O)C(C(C)O)NC(=O)c5csc(n5)C3(CC2)NC(=O)C(C)NC(=O)C(=C)NC(=O)C(=C)NC(=O)C(C(C)C)NC2C=Cc3c(C(C)O)cc(nc3C2O)C(=O)OC4C)n1)C(N)=O (stereo not given)	.	8	17*	.	.
O=C(CN1C(=O)NC2(CCCC2)C1=O)N1CCN(Cc2ccccc2)CC1	98	2	-2	0	.
COc1ccc(-c2cc(C(=O)N/N=C/c3sccc3C)c3ccccc3n2)c(OC)c1	83	-2	-11	-2	41*
Cc1nn(-c2nc3ccccc3s2)c(N)c1Sc1ccc(F)cc1	114	15*	-6	-3	-2
COC(=O)c1nnn(-c2nonc2N)c1COc1ccc(C=O)cc1OC	108	1	-8	-11	13
CCCc1c(C(=O)Nc2ccc(F)cc2C)cnn1-c1ccccc1	87	-1	-19	5	0
COc1ccc(CCn2c(C)cc(C(=O)CN3C(=O)C(=O)N(C4CCCC4)C3=O)c2C)cc1OC	.	.	-6	1	.
CCOc1cc(/C=N/NC(=O)c2cc3c(ccc4ccccc43)o2)ccc1O	115	28*	-2	0	-4
COc1ccc(/C=N/n2c(=O)[nH]c3c([nH]c4ccc(F)cc43)c2=O)cc1CN1CCCCC1	85	1	31*	-5	2
CN(C)CCCN(C(=O)c1ccc(S(=O)(=O)N2CCc3ccccc3C2)cc1)c1nc2c(F)cc(F)cc2s1	109	.	37*	24	.
O=C(NCC1OCCc2ccccc21)c1cc(COc2c(F)cccc2F)on1 (stereo not given)	132	1	-13	0	-15
COc1ccc(CCNC(=O)CN(CCc2ccccc2)S(C)(=O)=O)cc1OC	96	-2	-5	6	2
N#Cc1ccc(C2=NC(C(F)(F)F)(C(F)(F)F)c3c(n(Cc4ccco4)c(=O)[nH]c3=O)N2)cc1	99	12*	-4	-2	3
